{"source": "PubChem BioAssay AID1159580", "about": "(chemical genetic matrix, 2015)", "assay": "chemical genetic growth profiling, strain panel (AID 1159580);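 further: tested at 20 µM; growth read once vehicle control cultures reached saturation at 30 °C; 1 = growth at the plate median or of vehicle wells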", "settings": "S. cerevisiae deletion strains, growth OD", "note": "Screen size: about 5,500 compounds; about 2,000 (36%) were called active. About 18% were inconclusive and are not listed. The list shows a part of the results. Unmarked numbers belong to inactive results. No stated cut-off is given here; in the data, active means normalized growth mostly below about 0.91 (no sharp cut-off); inconclusive means no clear call, values can overlap the other calls; inactive means mostly above about 0.92.", "data": [{"smiles": "O=C(O)c1cc(=O)c(O)c2c(O)c(O)c(O)cc2c1", "values": [{"measurement": "normalized growth", "setting": "locus YAL021C, strain ccr4, stronger effect = lower value", "result": "0.0892 (active)"}, {"measurement": "normalized growth", "setting": "locus YAL026C, strain drs2, stronger effect = lower value", "result": "0.216 (active)"}, {"measurement": "normalized growth", "setting": "locus YAL030W, strain snc1, stronger effect = lower value", "result": "0.757 (active)"}, {"measurement": "normalized growth", "setting": "locus YBL061C, strain skt5, stronger effect = lower value", "result": "0.639 (active)"}, {"measurement": "normalized growth", "setting": "locus YBR009C, strain hhf1, stronger effect = lower value", "result": "0.694 (active)"}, {"measurement": "normalized growth", "setting": "locus YBR023C, strain chs3, stronger effect = lower value", "result": "0.549 (active)"}, {"measurement": "normalized growth", "setting": "locus YBR171W, strain sec66, stronger effect = lower value", "result": "0.812 (active)"}, {"measurement": "normalized growth", "setting": "locus YBR231C, strain swc5, stronger effect = lower value", "result": "0.483 (active)"}, {"measurement": "normalized growth", "setting": "locus YBR279W, strain paf1, stronger effect = lower value", "result": "0.754 (active)"}, {"measurement": "normalized growth", "setting": "locus YCL011C, strain gbp2, stronger effect = lower value", "result": "0.72 (active)"}, {"measurement": "normalized growth", "setting": "locus YCL016C, strain dcc1, stronger effect = lower value", "result": "0.809 (active)"}, {"measurement": "normalized growth", "setting": "locus YCL061C, strain MRC1, stronger effect = lower value", "result": "0.651 (active)"}, {"measurement": "normalized growth", "setting": "locus YCL069W, strain vba3, stronger effect = lower value", "result": "0.69 (active)"}, {"measurement": "normalized growth", "setting": "locus YCR088W, strain abp1, stronger effect = lower value", "result": "0.707 (active)"}, {"measurement": "normalized growth", "setting": "locus YDL005C, strain med2, stronger effect = lower value", "result": 0.953}, {"measurement": "normalized growth", "setting": "locus YDL040C, strain nat1, stronger effect = lower value", "result": "0.906 (active)"}, {"measurement": "normalized growth", "setting": "locus YDR001C, strain nth1, stronger effect = lower value", "result": "0.846 (active)"}, {"measurement": "normalized growth", "setting": "locus YDR069C, strain doa4, stronger effect = lower value", "result": "0.161 (active)"}, {"measurement": "normalized growth", "setting": "locus YDR137W, strain rgp1, stronger effect = lower value", "result": "0.142 (active)"}, {"measurement": "normalized growth", "setting": "locus YDR159W, strain sac3, stronger effect = lower value", "result": "0.134 (active)"}, {"measurement": "normalized growth", "setting": "locus YDR195W, strain ref2", "result": "0.481 (active)"}, {"measurement": "normalized growth", "setting": "locus YDR297W, strain sur2, stronger effect = lower value", "result": "0.729 (active)"}, {"measurement": "normalized growth", "setting": "locus YDR334W, strain swr1, stronger effect = lower value", "result": "0.353 (active)"}, {"measurement": "normalized growth", "setting": "locus YDR335W, strain msn5, stronger effect = lower value", "result": "0.128 (active)"}, {"measurement": "normalized growth", "setting": "locus YDR392W, strain spt3, stronger effect = lower value", "result": "0.708 (active)"}, {"measurement": "normalized growth", "setting": "locus YEL003W, strain gim4, stronger effect = lower value", "result": "0.511 (active)"}, {"measurement": "normalized growth", "setting": "locus YEL037C, strain rad23, stronger effect = lower value", "result": "0.552 (active)"}, {"measurement": "normalized growth", "setting": "locus YEL061C, strain CIN8 (second series), stronger effect = lower value", "result": "0.756 (active)"}, {"measurement": "normalized growth", "setting": "locus YER015W, strain faa2, stronger effect = lower value", "result": "0.488 (active)"}, {"measurement": "normalized growth", "setting": "locus YER016W, strain bim1, stronger effect = lower value", "result": "0.84 (active)"}, {"measurement": "normalized growth", "setting": "locus YER111C, strain swi4, stronger effect = lower value", "result": "0.14 (active)"}, {"measurement": "normalized growth", "setting": "locus YER155C, strain BEM2 (second series), stronger effect = lower value", "result": "0.432 (active)"}, {"measurement": "normalized growth", "setting": "locus YFR010W, strain ubp6, stronger effect = lower value", "result": "0.374 (active)"}, {"measurement": "normalized growth", "setting": "locus YGL167C, strain pmr1, stronger effect = lower value", "result": "0.558 (active)"}, {"measurement": "normalized growth", "setting": "locus YGL173C, strain kem1, stronger effect = lower value", "result": "0.352 (active)"}, {"measurement": "normalized growth", "setting": "locus YGL227W, strain vid30, stronger effect = lower value", "result": 0.944}, {"measurement": "normalized growth", "setting": "locus YGL240W, strain doc1, stronger effect = lower value", "result": "0.869 (active)"}, {"measurement": "normalized growth", "setting": "locus YGL253W, strain hxk2, stronger effect = lower value", "result": "0.545 (active)"}, {"measurement": "normalized growth", "setting": "locus YHR013C, strain ard1, stronger effect = lower value", "result": "0.546 (active)"}, {"measurement": "normalized growth", "setting": "locus YHR027C, strain rpn1, stronger effect = lower value", "result": "0.422 (active)"}, {"measurement": "normalized growth", "setting": "locus YHR030C, strain SLT2, stronger effect = lower value", "result": "0.581 (active)"}, {"measurement": "normalized growth", "setting": "locus YHR079C, strain IRE1, stronger effect = lower value", "result": "0.546 (active)"}, {"measurement": "normalized growth", "setting": "locus YHR142W, strain chs7, stronger effect = lower value", "result": "0.363 (active)"}, {"measurement": "normalized growth", "setting": "locus YJL092W, strain hpr5, stronger effect = lower value", "result": "0.728 (active)"}, {"measurement": "normalized growth", "setting": "locus YJL095W, strain BCK1 (second series), stronger effect = lower value", "result": "0.604 (active)"}, {"measurement": "normalized growth", "setting": "locus YJL095W, strain BCK1, stronger effect = lower value", "result": "0.575 (active)"}, {"measurement": "normalized growth", "setting": "locus YJL115W, strain asf1, stronger effect = lower value", "result": "0.771 (active)"}, {"measurement": "normalized growth", "setting": "locus YJL129C, strain trk1, stronger effect = lower value", "result": "0.235 (active)"}, {"measurement": "normalized growth", "setting": "locus YJL154C, strain vps35, stronger effect = lower value", "result": "0.768 (active)"}, {"measurement": "normalized growth", "setting": "locus YJL164C, strain tpk1, stronger effect = lower value", "result": "0.666 (active)"}, {"measurement": "normalized growth", "setting": "locus YJL166W, strain qcr8, stronger effect = lower value", "result": "0.743 (active)"}, {"measurement": "normalized growth", "setting": "locus YJL187C, strain SWE1, stronger effect = lower value", "result": "0.737 (active)"}, {"measurement": "normalized growth", "setting": "locus YJR066W, strain TOR1, stronger effect = lower value", "result": "0.312 (active)"}, {"measurement": "normalized growth", "setting": "locus YKL160W, strain elf1, stronger effect = lower value", "result": "0.777 (active)"}, {"measurement": "normalized growth", "setting": "locus YKR026C, strain gcn3, stronger effect = lower value", "result": "0.854 (active)"}, {"measurement": "normalized growth", "setting": "locus YKR091W, strain srl3, stronger effect = lower value", "result": 0.934}, {"measurement": "normalized growth", "setting": "locus YLL001W, strain dnm1, stronger effect = lower value", "result": "0.548 (active)"}, {"measurement": "normalized growth", "setting": "locus YLL026W, stronger effect = lower value", "result": "0.804 (active)"}, {"measurement": "normalized growth", "setting": "locus YLL041C, strain sdh2, stronger effect = lower value", "result": "0.897 (active)"}, {"measurement": "normalized growth", "setting": "locus YLR027C, strain aat2, stronger effect = lower value", "result": "0.718 (active)"}, {"measurement": "normalized growth", "setting": "locus YLR113W, strain HOG1, stronger effect = lower value", "result": "0.525 (active)"}, {"measurement": "normalized growth", "setting": "locus YLR221C, strain rsa3, stronger effect = lower value", "result": "0.685 (active)"}, {"measurement": "normalized growth", "setting": "locus YLR258W, strain gsy2, stronger effect = lower value", "result": "0.787 (active)"}, {"measurement": "normalized growth", "setting": "locus YLR262C, strain YPT6 (second series), stronger effect = lower value", "result": "0.483 (active)"}, {"measurement": "normalized growth", "setting": "locus YLR320W, strain mms22, stronger effect = lower value", "result": "0.56 (active)"}, {"measurement": "normalized growth", "setting": "locus YLR342W, strain FKS1, stronger effect = lower value", "result": "0.538 (active)"}, {"measurement": "normalized growth", "setting": "locus YLR357W, strain rsc2, stronger effect = lower value", "result": "0.593 (active)"}, {"measurement": "normalized growth", "setting": "locus YLR370C, strain arc18, stronger effect = lower value", "result": "0.347 (active)"}, {"measurement": "normalized growth", "setting": "locus YLR384C, strain iki3, stronger effect = lower value", "result": "0.642 (active)"}, {"measurement": "normalized growth", "setting": "locus YML120C, strain ndi1, stronger effect = lower value", "result": "0.193 (active)"}, {"measurement": "normalized growth", "setting": "locus YMR058W, strain fet3, stronger effect = lower value", "result": "0.275 (active)"}, {"measurement": "normalized growth", "setting": "locus YMR125W, strain sto1, stronger effect = lower value", "result": 0.89}, {"measurement": "normalized growth", "setting": "locus YMR129W, stronger effect = lower value", "result": "0.815 (active)"}, {"measurement": "normalized growth", "setting": "locus YMR205C, strain PFK2, stronger effect = lower value", "result": "0.547 (active)"}, {"measurement": "normalized growth", "setting": "locus YMR231W, strain pep5, stronger effect = lower value", "result": "0.169 (active)"}, {"measurement": "normalized growth", "setting": "locus YNL071W, strain lat1, stronger effect = lower value", "result": "0.873 (active)"}, {"measurement": "normalized growth", "setting": "locus YNL183C, strain NPR1, stronger effect = lower value", "result": "0.243 (active)"}, {"measurement": "normalized growth", "setting": "locus YNL209W, strain ssb2, stronger effect = lower value", "result": "0.273 (active)"}, {"measurement": "normalized growth", "setting": "locus YNL248C, strain rpa49, stronger effect = lower value", "result": "0.725 (active)"}, {"measurement": "normalized growth", "setting": "locus YNL322C, strain KRE1 (second series), stronger effect = lower value", "result": "0.208 (active)"}, {"measurement": "normalized growth", "setting": "locus YNR049C, strain mso1, stronger effect = lower value", "result": "0.79 (active)"}, {"measurement": "normalized growth", "setting": "locus YOR001W, strain rrp6, stronger effect = lower value", "result": "0.544 (active)"}, {"measurement": "normalized growth", "setting": "locus YOR070C, strain gyp1, stronger effect = lower value", "result": "0.849 (active)"}, {"measurement": "normalized growth", "setting": "locus YOR080W, strain dia2, stronger effect = lower value", "result": "0.387 (active)"}, {"measurement": "normalized growth", "setting": "locus YOR083W, strain WHI5, stronger effect = lower value", "result": "0.645 (active)"}, {"measurement": "normalized growth", "setting": "locus YOR106W, strain vam3, stronger effect = lower value", "result": "0.295 (active)"}, {"measurement": "normalized growth", "setting": "locus YOR231W, strain MKK1, stronger effect = lower value", "result": "0.615 (active)"}, {"measurement": "normalized growth", "setting": "locus YOR265W, strain rbl2, stronger effect = lower value", "result": "0.771 (active)"}, {"measurement": "normalized growth", "setting": "locus YOR270C, strain vph1, stronger effect = lower value", "result": "0.198 (active)"}, {"measurement": "normalized growth", "setting": "locus YOR290C, strain snf2, stronger effect = lower value", "result": "0.0962 (active)"}, {"measurement": "normalized growth", "setting": "locus YPL051W, strain arl3, stronger effect = lower value", "result": "0.465 (active)"}, {"measurement": "normalized growth", "setting": "locus YPL078C, strain atp4, stronger effect = lower value", "result": "0.124 (active)"}, {"measurement": "normalized growth", "setting": "locus YPL106C, strain sse1, stronger effect = lower value", "result": "0.723 (active)"}, {"measurement": "normalized growth", "setting": "locus YPL240C, strain hsp82, stronger effect = lower value", "result": "0.872 (active)"}, {"measurement": "normalized growth", "setting": "locus YPL256C, strain CLN2, stronger effect = lower value", "result": "0.567 (active)"}]}]}
